Source: the supplement of paper PMC11865577
Counter-ions that a name gives are not always drawn.

Each compound was assayed on SARS-CoV-2 low-rank motif (SARS-low) (assay: normalised indicator fluorescence (fraction of RNA + indicator signal without compound); higher = less displacement of indicator (weaker competition)). Settings: compound concentration: 5 uM; 30 min; indicator: TO-PRO-3 0.5 uM; RNA concentration: 0.5 uM.
Procedure, shortened: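 Displacement screen in 96-well plates: TO-PRO-1 or TO-PRO-3 indicator with RNA in 20 mM phosphate pH 7.0, 20 mM NaCl, 80 mM KCl. Each compound was added as 0.25 μL of 1 mM DMSO stock (about 5 uM final), and fluorescence was read after 30 min on an Infinite 200 PRO (excitation 485 or 620 nm). Values are indicator fluorescence after subtracting the buffer-plus-indicator blank, divided by the no-compound RNA-plus-indicator signal. Each is the mean of two independent experiments.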

Which normalised indicator fluorescence does the source give for O=CN1CC/C(=C/c2ccc3c(c2)OCO3)C1=O here?
Its normalised indicator fluorescence is 1.08.

For CC(C)N(CCCCOCC(=O)NS(C)(=O)=O)c1cnc(-c2ccccc2)c(-c2ccccc2)n1 [Selexipag], which normalised indicator fluorescence is on record?
The normalised indicator fluorescence was 1.13.

Which normalised indicator fluorescence does the source give for CN(C)CCCN1c2ccccc2CCc2ccc(Cl)cc21 [Clomipramine hydrochloride] here?
The normalised indicator fluorescence was 1.13.

How did the normalised indicator fluorescence turn out when NC(=O)N/N=C/c1ccc([N+](=O)[O-])o1 [Furacilin] was run?
The normalised indicator fluorescence was 1.05.

CC(=O)O[C@H]1C[C@@]2(C)[C@@H](C[C@@H](O)[C@H]3[C@@]4(C)CC[C@@H](O)[C@@H](C)[C@@H]4CC[C@@]32C)/C1=C(\CCC=C(C)C)C(=O)O [Sodium fusidate] was tested. Which normalised indicator fluorescence did it give?
The normalised indicator fluorescence was 1.04.

With C[C@@H]1O[C@@H](Oc2c(-c3cc(O)c(O)c(O)c3)oc3cc(O)cc(O)c3c2=O)[C@H](O)[C@H](O)[C@H]1O [Myricetrin] as the compound, how does the normalised indicator fluorescence read?
Its normalised indicator fluorescence is 1.07.

How did the normalised indicator fluorescence turn out when CNC(=O)c1ccc(C)c(-n2c(C)cc(OCc3ccc(F)cc3F)c(Br)c2=O)c1 was run?
Its normalised indicator fluorescence is 1.07.

For COC1=C(OC)C(=O)C(CCCCCCCCCCO)=C(C)C1=O [Idebenone], which normalised indicator fluorescence is on record?
The normalised indicator fluorescence was 1.12.

Cn1cc(-c2ccc3c(c2)CCN3C(=O)Cc2cccc(C(F)(F)F)c2)c2c(N)ncnc21 was tested. Which normalised indicator fluorescence did it give?
Its normalised indicator fluorescence is 1.24.

How did the normalised indicator fluorescence turn out when O=c1c(O)c(-c2ccccc2)oc2cc(O)cc(O)c12 [Galangin] was run?
The normalised indicator fluorescence was 1.28.

For Nc1ncnc2c1ncn2[C@@H]1O[C@H](CO)[C@@H](O)[C@@H]1O [Vidarabine], which normalised indicator fluorescence is on record?
The normalised indicator fluorescence was 1.17.

For O=c1ccc2ccc(O)c(O)c2o1 [Daphnetin], which normalised indicator fluorescence is on record?
The normalised indicator fluorescence was 0.935.

For N#CC(c1ccnc(OCc2ccc(CN3CCOCC3)cc2)n1)c1nc2ccccc2s1 (stereo unspecified), which normalised indicator fluorescence is on record?
Its normalised indicator fluorescence is 0.556.

With O=c1cc(-c2ccccc2)oc2cc(O)c(O)c(O)c12 [Baicalein] as the compound, how does the normalised indicator fluorescence read?
The normalised indicator fluorescence was 0.739.

C1CCN2C[C@@H]3C[C@@H](CN4CCCC[C@@H]34)[C@H]2C1 [(-)-Sparteine sulfate pentahydrate] was tested. Which normalised indicator fluorescence did it give?
Its normalised indicator fluorescence is 0.993.

With CN1CCN(c2ccc(C(=O)Nc3n[nH]c4ccc(Cc5cc(F)cc(F)c5)cc34)c(NC3CCOCC3)c2)CC1 [Entrectinib] as the compound, how does the normalised indicator fluorescence read?
The normalised indicator fluorescence was 1.39.

For COc1ccc(-c2coc3cc(O)ccc3c2=O)cc1O [Calycosin], which normalised indicator fluorescence is on record?
Its normalised indicator fluorescence is 1.09.

Which normalised indicator fluorescence does the source give for CC(C)c1cc(-c2n[nH]c(=O)n2-c2ccc3c(ccn3C)c2)c(O)cc1O [Ganetespib] here?
The normalised indicator fluorescence was 1.28.

Which normalised indicator fluorescence does the source give for O=c1ccc2ccc(O)cc2o1 [7-Hydroxycoumarin] here?
Its normalised indicator fluorescence is 1.16.

For COC(=O)C1=CC[C@@]23CC[C@@H]([C@@](C)(/C=C/C=C(\C)C(=O)O)OC2=O)[C@@]3(OC(C)=O)CC1 [Pseudolaric Acid B], which normalised indicator fluorescence is on record?
The normalised indicator fluorescence was 1.27.

Which normalised indicator fluorescence does the source give for O=C(O)/C=C/c1ccc(Cn2ccnc2)cc1 [Ozagrel hydrochloride] here?
Its normalised indicator fluorescence is 1.09.

For CN(NC(=O)CC(=O)NN(C)C(=S)c1ccccc1)C(=S)c1ccccc1 [Elesclomol], which normalised indicator fluorescence is on record?
Its normalised indicator fluorescence is 1.25.

How did the normalised indicator fluorescence turn out when CC(=O)CCCCn1c(=O)c2c(ncn2C)n(C)c1=O [Pentoxifylline] was run?
Its normalised indicator fluorescence is 1.05.

For O=C(O)C(O)Cc1ccc(O)c(O)c1 (stereo unspecified) [Sodium Danshensu], which normalised indicator fluorescence is on record?
Its normalised indicator fluorescence is 0.931.

Which normalised indicator fluorescence does the source give for CN1CCN(c2nc(C3=C(c4c[nH]c5ccccc45)C(=O)NC3=O)c3ccccc3n2)CC1 [Sotrastaurin] here?
The normalised indicator fluorescence was 1.29.

Which normalised indicator fluorescence does the source give for CCCC(C(=O)OCCN(CC)CC)(c1ccccc1)c1ccccc1 [Proadifen hydrochloride] here?
The normalised indicator fluorescence was 1.04.

How did the normalised indicator fluorescence turn out when N=C(NCCCCCCNC(=N)NC(=N)Nc1ccc(Cl)cc1)NC(=N)Nc1ccc(Cl)cc1 [Chlorhexidine hydrochloride] was run?
The normalised indicator fluorescence was 1.01.

Which normalised indicator fluorescence does the source give for N=C(NCCCCCCNC(=N)NC(=N)Nc1ccc(Cl)cc1)NC(=N)Nc1ccc(Cl)cc1 [Chlorhexidine] here?
The normalised indicator fluorescence was 1.16.

How did the normalised indicator fluorescence turn out when COc1ccc2c(c[n+](C)c3c4cc5c(cc4ccc23)OCO5)c1OC [Chelerythrine chloride] was run?
Its normalised indicator fluorescence is 0.807.

C[S+]([O-])c1ccc(-c2nc(-c3ccc(F)cc3)c(-c3ccncc3)[nH]2)cc1 (stereo unspecified) was tested. Which normalised indicator fluorescence did it give?
The normalised indicator fluorescence was 0.92.

For CC1=CC(=O)c2c(O)cccc2C1=O [Plumbagin], which normalised indicator fluorescence is on record?
Its normalised indicator fluorescence is 1.02.

For CCc1cc(C(N)=S)ccn1 [Ethinamide], which normalised indicator fluorescence is on record?
The normalised indicator fluorescence was 1.12.

With O=C(Nc1nc2ccc(NC(=O)C34CC5CC(CC(C5)C3)C4)cc2s1)c1ccccc1 as the compound, how does the normalised indicator fluorescence read?
Its normalised indicator fluorescence is 1.12.

For O=c1c(O)c(-c2cc(O)c(O)c(O)c2)oc2cc(O)cc(O)c12 [Myricetin], which normalised indicator fluorescence is on record?
Its normalised indicator fluorescence is 0.0645.

For COc1nccnc1NS(=O)(=O)c1ccc(NC(=O)/C=C/c2ccc([N+](=O)[O-])s2)cc1 [Necrosulfonamide], which normalised indicator fluorescence is on record?
Its normalised indicator fluorescence is 0.996.

For Cc1cccc(CC(=O)N2CCc3c2ccc(-c2cn(C)c4ncnc(N)c24)c3F)n1, which normalised indicator fluorescence is on record?
Its normalised indicator fluorescence is 1.05.
